# Experimental data as given in ChEMBL document CHEMBL3988442, “University of Dundee, Small-Polar-MMV Screening Library” (2021).
# Target: Shiga toxin 2 (Escherichia coli O157:H7) (UniProt P09385+P09386)
# Test: E. coli 0.157:H7 Shiga Toxin SOP - stx2 screening assay
# Format: functional
# Parameters: scale not given: direction of the effect not stated beside the values
# Details: 30 µM
row,Compound,Percent Effect [%]
1,COc1cc(C)c(C(C)NC(=O)Nc2nnc(C)s2)cc1OC (stereo not given),9.98
2,Cc1cnn(C2CCCN(C(=O)c3sccc3-n3cnnn3)C2)c1 (stereo not given),-40.9
3,Cc1ccccc1CSc1nc(N)cc(N2CC[C@@H](O)C2)n1,5.97
4,CC(=O)N1CCCN(C(=O)c2csc(-c3ccc(C)cc3C)n2)CC1,-0.511
5,CC(C)NC(=O)CC1COC2(CCN(Cc3cccs3)CC2)C1 (stereo not given),-27.2
6,Cc1cccc(NC2CCN(C(=O)Nc3cccc4[nH]ccc34)CC2)n1,-50
7,CC(C)(C)c1n[nH]c(C2CN(C(=O)c3cc(C4CC4)on3)CCO2)n1 (stereo not given),-1.24
8,CC(C)c1nc2n(n1)CC(NCc1nc(-c3cccnc3)no1)CC2 (stereo not given),-31.5
9,O=C(CCc1cc2n(n1)CCCN(C(=O)c1cccnc1)C2)NC1CC1,-9.98
10,CCc1ncnc2c1CCN(C(=O)Cc1ccccn1)CC2,-18.4
